ABCB6 inh 2: ABCB6 transporter inhibitors, primary screen, K562-ABCB6 cells, flow cytometry, MLPCN library | fluorescence ratio to DMSO, % at 10 µM | K562-ABCB6 porphyrin accumulation, 1 h; active compounds read low | ATP-binding cassette sub-family B member 6 (Homo sapiens), Q9NP58 | 360,000 tested, 0.19% active;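 active = fluorescence ratio to DMSO below 75%, the collection mean minus 3 SD; inconclusive = too few cells collected in the well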;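 note: signal is porphyrin accumulated inside mitochondria; lower ratio means ABCB6 inhibition with less porphyrin fluorescence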
ARNT-TACC3 inh: disruptors of ARNT/TACC3 protein interaction, primary screen, biochemical, AlphaScreen, single concentration; Transforming acidic coiled-coil-containing protein 3 (Homo sapiens), Q9Y6A5; AlphaScreen His-ARNT PAS-B/GST-TACC3 binding, luminescence; TACC3 fragment carries E629A point mutation; inhibition, % at 9.99 µM; 390,000 tested, 0.66% active; AID 623870, 2012;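 active = mean inhibition of replicates at least 50% and at least half of replicates each reaching 50%; inconclusive = half or more replicates reach 50% but mean below 50%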
GSIS activator: GLuc luminescence reporter in INS-1E cells, primary screen for activators of glucose-dependent secretion of insulin; INS-1E GLuc reporter insulin secretion, 2-3 h; activation, % at 16.6 µM; 370,000 tested, 0.61% active;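 active = lowest replicate activation of at least 40%, so every replicate reaches that level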
iPSC survival up: enhancers of single-cell hiPSC survival, primary screen, ATPlite luminescence; 100% = ROCK inhibitor wells, 0% = DMSO; survival enhancement, % at 20 µM; 360,000 tested, 0.044% active; AID 602274, 2012; in the data active = survival enhancement above about 18%;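 note: cells exposed to compounds for 16 hours before the ATP read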
CendR NRP1 mod: modulators of CendR peptide binding to NRP-1, primary screen, biochemical, fluorescence polarization, uHTS | Neuropilin-1 (Homo sapiens), O14786 | FAM-RPARPAR peptide binding to NRP-1 | inhibition, % at 25 µM | 360,000 tested, 0.85% active | AID 602438, 2012;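 active = inhibition or corrected inhibition above about 18%, plus a signal ratio from 0.5 to 1.5, limit read from the data, passing the limit was not always enough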
Target sequence (O14786 whole entry, looked up): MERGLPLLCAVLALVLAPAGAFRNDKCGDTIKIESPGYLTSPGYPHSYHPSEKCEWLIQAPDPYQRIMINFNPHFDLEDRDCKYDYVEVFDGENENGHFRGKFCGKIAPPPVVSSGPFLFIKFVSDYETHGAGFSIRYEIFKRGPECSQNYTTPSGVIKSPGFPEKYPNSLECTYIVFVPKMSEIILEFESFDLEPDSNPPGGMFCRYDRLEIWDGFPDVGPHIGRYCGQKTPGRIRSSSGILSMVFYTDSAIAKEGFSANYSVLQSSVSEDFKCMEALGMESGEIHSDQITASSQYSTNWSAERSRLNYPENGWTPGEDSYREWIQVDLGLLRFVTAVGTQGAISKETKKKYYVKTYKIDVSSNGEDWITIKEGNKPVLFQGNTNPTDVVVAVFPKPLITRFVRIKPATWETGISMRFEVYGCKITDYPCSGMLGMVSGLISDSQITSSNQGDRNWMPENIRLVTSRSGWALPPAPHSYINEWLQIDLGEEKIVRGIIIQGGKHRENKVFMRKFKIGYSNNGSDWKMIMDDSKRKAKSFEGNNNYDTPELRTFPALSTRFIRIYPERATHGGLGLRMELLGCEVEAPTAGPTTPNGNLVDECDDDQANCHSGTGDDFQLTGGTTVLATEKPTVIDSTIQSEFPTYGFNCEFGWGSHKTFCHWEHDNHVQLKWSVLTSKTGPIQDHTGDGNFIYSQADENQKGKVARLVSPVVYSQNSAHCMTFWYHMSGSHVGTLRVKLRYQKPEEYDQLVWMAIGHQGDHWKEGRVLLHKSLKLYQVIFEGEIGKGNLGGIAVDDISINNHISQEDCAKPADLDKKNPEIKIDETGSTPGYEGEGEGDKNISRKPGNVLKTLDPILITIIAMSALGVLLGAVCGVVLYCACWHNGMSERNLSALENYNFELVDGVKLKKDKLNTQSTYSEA
A number is an active result; i = inactive; ? = inconclusive; nt = not tested or not shown. The list is not random: actives were taken first. Their share in the collection is about 1.8%.

SMILES | ABCB6 inh 2 | ARNT-TACC3 inh | GSIS activator | iPSC survival up | CendR NRP1 mod
Fc1ccc(C2=CC(c3ccco3)n3ncnc3N2)cc1 (stereo not given) | i | i | nt | i | 38
Cc1[nH]n(-c2ccccc2)c(=O)c1/C=N/n1c(C)nc2ccccc2c1=O | i | 31 | i | i | i
Cn1cnc([N+](=O)[O-])c1S(=O)(=O)c1ccc(Cl)cc1 | i | i | 82 | i | i
CCN1C(=O)[C@H]2[C@@H](c3ccc(-c4ccc(C(C)=O)cc4)c(OC)c3)N3CCCC[C@@]3(C(=O)OC)[C@H]2C1=O | i | i | i | i | i
O=C1c2cccc3c([N+](=O)[O-])ccc(c23)C(=O)N1Cc1cccnc1 | i | i | i | i | 69
O=C(/C=C/c1cccs1)NC(=S)NNC(=O)Cc1cccs1 | i | i | nt | i | 29
O=C(CNC(=O)c1ccccc1)NCCCSc1ccccc1 | i | i | i | i | 27
O=C(Nc1ccccc1)N(CCCN1CCOCC1)Cc1ccccc1F | i | i | nt | i | i
Cc1cc(C(=O)N/N=C/c2ccc([N+](=O)[O-])s2)n[nH]1 | i | i | nt | i | i
COc1ccc(NC(=O)C2C(=O)NC3(C)CC2c2ccccc2O3)cc1 (stereo not given) | i | i | nt | i | 33.1
COc1cc(NC(=O)CN2CCC(Cc3ccccc3)CC2)c(C)cc1[N+](=O)[O-] | i | i | 58 | i | i
Cc1ccc(C(=O)NCC(=O)OCC(=O)c2ccc3c(c2)NC(=O)CO3)cc1 | i | i | i | i | 31
CCc1cc(C(=O)OC)c(NC(=O)CN2CCN(C(=O)c3ccco3)CC2)s1 | i | i | i | i | 26
CC1(c2ccc(OC(F)F)cc2)NC(=O)N(CC(=O)Nc2ccc(OC(F)F)cc2)C1=O (stereo not given) | i | i | i | i | 18
C[C@@H]1CN([C@H](C)CO)C(=O)c2cc(NC(=O)NC3CCCCC3)ccc2O[C@@H](C)CCCCO[C@@H]1CN(C)Cc1ccc(C(F)(F)F)cc1 | nt | i | i | nt | nt
O=C1c2cccnc2C(=O)N1CO | i | i | nt | i | i
Cc1cc(C)cc(NC(=O)CSc2ccc(-c3ccccn3)nn2)c1 | i | i | i | i | i
COc1cc2nc(N3CCN(c4cc(C)ccc4C)CC3)nc(N)c2cc1OC | i | i | 221 | i | i
COCCNC(=O)C1Cc2cc(S(=O)(=O)N3CCCC3)ccc2N1C(C)=O (stereo not given) | i | i | i | i | 24
O=c1[nH]c(=O)n(C2OC(CO)C(O)C2O)c2c1CCCC2 (stereo not given) | i | nt | i | i | 22.9
CC(C)NC(=O)Nc1cccc2c1O[C@@H](CN(C)C(=O)Nc1ccc(C(F)(F)F)cc1)[C@@H](C)CN([C@@H](C)CO)C2=O | nt | i | i | nt | nt
COCC(=O)N(C)C[C@@H]1Oc2cc(C#Cc3cccnc3)ccc2S(=O)(=O)N([C@H](C)CO)C[C@@H]1C | nt | i | i | nt | nt
Cc1cc2oc(=O)cc(CN3CCOCC3)c2cc1Cl | i | i | i | i | i
CCOc1ccc(CCN2C(=S)N([C@@H](CC(C)C)CN3CCC[C@@H]3CN3C(=S)NC[C@@H]3CC(C)C)C[C@@H]2Cc2ccc(O)cc2)cc1 | i | nt | i | i | 24
O=C(O)c1ccccc1OCc1ccccc1Br | i | i | i | i | i
SMILES | ABCB6 inh 2 | ARNT-TACC3 inh | GSIS activator | iPSC survival up | CendR NRP1 mod
CCCC(=O)Nc1ccc2c(c1)C(=O)N(C)C[C@H](OC)[C@@H](C)CN(Cc1nccs1)[C@@H](C)CO2 | nt | i | i | nt | nt
CN(C(=O)COC(=O)c1cccs1)c1ccccc1 | i | nt | 117 | i | i
CCCCc1nnc(NC(=O)CN2C(=O)c3ccccc3C2=O)s1 | i | i | i | i | i
C[C@@H]1CN([C@H](C)CO)S(=O)(=O)c2ccc(-c3cccnc3)cc2O[C@@H]1CN(C)C(=O)C1CC1 | nt | nt | i | nt | nt
C[C@H]1CN([C@@H](C)CO)C(=O)c2cccc(NS(=O)(=O)c3cccs3)c2O[C@H]1CN(C)CC1CCCCC1 | nt | nt | i | nt | nt
CCCc1nnc(NC(=O)CCCN2C(=O)c3ccccc3C2=O)s1 | i | i | i | i | 29
C[C@H](CO)N1C[C@H](C)[C@@H](CN(C)Cc2ccc(Cl)c(Cl)c2)Oc2ccc(NC(=O)Cc3ccccc3)cc2CC1=O | nt | i | i | nt | nt
CONc1nc(NC(C)(C)C)nc(OCC#N)n1 | i | nt | 65 | i | i
Cc1ccc(N2C(=O)c3cccc4c([N+](=O)[O-])ccc(c34)C2=O)c2cccnc12 | i | i | i | i | i
C[C@@H]1CN([C@H](C)CO)S(=O)(=O)c2ccc(/C=C/c3ccccc3)cc2O[C@@H]1CN(C)C | nt | i | i | nt | nt
CO[C@@H]1CN(C)C(=O)c2cc(NC(=O)NC3CCCC3)ccc2OC[C@H](C)N(CC2CC2)C[C@H]1C | nt | nt | i | nt | nt
COc1ccc2c3c(n(C)c2c1)[C@H](CO)N(C(=O)Cc1ccccn1)CC31CCN(Cc2ccccn2)CC1 | nt | nt | i | nt | nt
Cc1ccc(C2c3c(-c4ccccc4)n[nH]c3C(=O)N2c2ccccc2)cc1 (stereo not given) | nt | nt | i | nt | nt
Cc1cc2cc(CN(Cc3ccc4c(c3)OCO4)C(=O)c3cnccn3)c3nnnn3c2cc1C | i | i | nt | i | i
CCOc1ccc(-c2noc(CCC(=O)NC)n2)cc1OCC | i | i | 56.0 | i | i
O=C(O)CSCC(=O)Nc1cc(C(F)(F)F)ccc1Cl | i | i | 49 | i | i
Nc1ncnc2c1ncn2C1OC(CO)C2OC21 (stereo not given) | i | nt | i | i | 24.2
Cc1oc2ccc(OCC(N)=O)cc2c1C(=O)OC(C)C | i | i | i | i | 28
O=C(C[C@@H]1C[C@H]2c3cc(NC(=O)NC4CCCC4)ccc3O[C@H]2[C@H](CO)O1)NCCN1CCCCC1 | nt | i | i | nt | nt
Cc1ccc(S(=O)(=O)NCCCn2ccnc2)cc1 | i | i | i | i | i
CCCNC(=O)N1C[C@H](C)[C@@H](OC)CN(C)C(=O)c2cc(NC(=O)C3CCC3)ccc2OC[C@H]1C | nt | nt | i | nt | nt
Cc1ccc(NC(=O)CC2S/C(=N/N=C/c3c[nH]c4ccccc34)NC2=O)cc1 (stereo not given) | i | i | 59.9 | i | i
CN1CCN(S(=O)(=O)c2cccc(C(=O)Nc3cc(C(N)=O)cc(C(N)=O)c3)c2)CC1 | i | i | i | i | i
COc1ccc(CCNC(=O)CCCc2ccccc2)cc1OC | i | i | 55 | i | i
COc1cc2c(c(OC)c1OC)-c1c(cc3c(c1OC)OCO3)[C@@H](OC(C)=O)[C@H](C)[C@H](C)C2 | i | i | i | i | 27
COc1ccc(N2CCN(C(c3cccs3)C(C)NC(=O)C(=O)N3CCOCC3)CC2)cc1 (stereo not given) | i | i | 79 | i | i
CCOC(=O)N1CCN(C(=O)C2CCC(CNS(=O)(=O)c3ccc(Cl)cc3)CC2)CC1 (stereo not given) | i | nt | nt | i | 27
